# For part of these data: Potency and affinity values are given separately. The source made the active and inactive calls.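 The calls were made as follows, unless noted: active = primary screen activator hit with a dose response curve and TRPC4 channel activation at any tested dose; inactive = no activation, no dose response, or not a primary hit.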
# How the values were obtained:
# [1] = test system: TRPC4 beta (transient receptor potential cation channel C4), mouse; assay: activators of mouse TRPC4 channel, confirmation, cell-based, Fluo4 calcium, HEK293 TRPC4beta/mu-opioid, duplicates, 10 µM (AID 2426;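 active = fluorescence ratio normalized to control raised more than 50% in primary screen plus both repeat runs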); conditions: Fluo4 calcium fluorescence, at 10 µM; active compounds read high
# [2] = test system: transient receptor potential cation channel C4 beta (TRPC4), mouse; assay: activators of mouse TRPC4 channel, confirmation, cell-based, second round, Fluo4, HEK293 TRPC4beta/mu-opioid, 1 µM (AID 2461;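 active = primary screen active and over 50% activation in each of two duplicate runs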); conditions: Fluo4 calcium fluorescence, at 1 µM; active compounds read high
# [3] = test system: TRPC4 (transient receptor potential cation channel C4 beta), mouse; assay: positive allosteric modulators of mouse TRPC4, confirmation, cell-based, second round, Fluo-4, HEK293 TRPC4beta/mu-opioid, 1 µM (AID 2554;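 active = primary screen hit whose fluorescence ratio, in both repeats, exceeds the weak agonist control mean by 3 SD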); conditions: DAMGO EC20, Fluo-4 calcium flux, at 1 µM; active compounds read high
# [4] = test system: TRPC4 beta (transient receptor potential cation channel C4), mouse; assay: positive allosteric modulators of mouse TRPC4, confirmation, cell-based, Fluo-4, HEK293 TRPC4beta/mu-opioid (AID 2555;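 active = primary screen hit whose calcium fluorescence ratio, in both repeats, exceeds the weak agonist control mean by 3 SD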); conditions: DAMGO EC20, Fluo-4 calcium flux, at 10 µM; active compounds read high
# [5] = target: Short transient receptor potential channel 4 (Mus musculus) (UniProt Q9QUQ5); assay: inhibitors of mouse TRPC4 channel, confirmation, cell-based, Fluo4, HEK293 TRPC4beta/mu-opioid (AID 2636;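 active = calcium signal cut by more than 3 SD below the full-agonist control yet still positive, in both repeats and the earlier primary screen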); conditions: DAMGO, Fluo4 calcium flux, at 10 µM; active compounds read high
# [6] = target: Short transient receptor potential channel 4 (Mus musculus) (UniProt Q9QUQ5); assay: inhibitors of mouse TRPC4 channel, confirmation, cell-based, second round, Fluo4, HEK293 TRPC4beta/mu-opioid, 1 µM (AID 2637;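 active = calcium signal ratio cut to more than 3 SD under the fully stimulated control mean yet still positive, in both repeats and the primary screen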); conditions: Fluo4 calcium flux, DAMGO, at 1 µM; active compounds read high
# [7] = target: Short transient receptor potential channel 4 (Mus musculus) (UniProt Q9QUQ5); assay: mouse TRPC4 channel activators, dose response, cell-based, HEK293 TRPC4/mu-opioid, Fluo-4 calcium (AID 434937)
# [8] = target: Short transient receptor potential channel 4 (Mus musculus) (UniProt Q9QUQ5); assay: TRPC4 positive allosteric modulators, dose response, cell-based, HEK293 TRPC4/mu-opioid, Fluo-4 calcium, EC20 DAMGO (AID 434941;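 active = earlier screen potentiator hit that boosts the TRPC4 ion channel at some dose, with a dose response; inactive = no potentiation, no dose response, or not a prior hit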;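 also: calcium entry triggered by an EC20 dose of DAMGO at the co-expressed mu-opioid receptor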)
# [9] = target: Short transient receptor potential channel 4 (Mus musculus) (UniProt Q9QUQ5); assay: mouse TRPC4 channel inhibitors, dose response, cell-based, HEK293 TRPC4/mu-opioid, Fluo-4 calcium (AID 434942;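 active = primary screen inhibitor hit that blocks the TRPC4 channel at some tested dose, yielding a dose curve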)
# [10] = target: Short transient receptor potential channel 6 (Mus musculus) (UniProt Q61143); assay: inhibition of mouse TRPC6 channel, confirmation, selectivity assay for TRPC4 inhibitor project, cell-based, HEK293, membrane potential dye, duplicate (AID 434948;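 active = active in primary screen and both duplicates, each dropping signal beyond three positive-control SD with fluorescence still positive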); conditions: HEK293 TRPC6, membrane potential dye fluorescence, at 10 µM, stimulated with maximal-effect acetylcholine; active compounds read high
# [11] = target: Short transient receptor potential channel 6 (Mus musculus) (UniProt Q61143); assay: activation of mouse TRPC6 channel, confirmation, selectivity assay for TRPC4 activator project, cell-based, HEK293, membrane potential dye, duplicate (AID 434950;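 active = membrane potential signal rise above negative control mean plus 3 SD in both duplicates, also active in the earlier TRPC4 screen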); conditions: HEK293 TRPC6, membrane potential fluorescence, at 10 µM; active compounds read high
# [12] = target: Short transient receptor potential channel 6 (Mus musculus) (UniProt Q61143); assay: TRPC6 potentiation by TRPC4 potentiator hits, confirmation, selectivity assay for TRPC4 potentiator project, HEK293 cells, membrane potential dye, duplicate (AID 434952;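 active = compound raising the membrane signal above positive-control mean plus 3 SD in both repeats, and a primary screen hit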); conditions: HEK293 TRPC6, membrane potential dye fluorescence, at 10 µM, maximal acetylcholine added after compound; active compounds read high
# [13] = target: Short transient receptor potential channel 4 (Mus musculus) (UniProt Q9QUQ5); assay: calcium flux activators in TRPC4/5HT1a cells, counter-screen for TRPC4 activator project, cell-based, second counter screen, HEK293 TRPC4/5HT1a, Fluo-4 (AID 434977;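 active = calcium signal rise above buffer-control mean plus 5 SD in both duplicates, and also a hit in the primary screen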); conditions: Fluo-4 calcium flux, at 10 µM; active compounds read high
# [14] = calcium flux inhibitors in TRPC4/5HT1a cells, confirmation, counter-screen for TRPC4 inhibitor project, cell-based, second counter screen, HEK293 TRPC4/5HT1a, Fluo-4 (AID 434978;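 active = primary screen active whose calcium signal fell more than 3 SD beyond the full-serotonin control mean in both duplicate plates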;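 also: serotonin given first at submaximal then at maximal dose after compound preincubation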); conditions: Fluo-4 calcium flux, at 10 µM, serotonin added to trigger calcium flux; active compounds read high
# [15] = test system: TRPC4 (mouse), co-expressed with 5HT1a in HEK293; assay: calcium flux potentiators in TRPC4/5HT1a cells, confirmation, counter-screen for TRPC4 potentiator project, cell-based, second counter screen, HEK293 TRPC4/5HT1a, Fluo-4 (AID 434979;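 active = signal rise over 3 SD above mean of control wells given weak agonist, in both repeats and first screen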); conditions: Fluo-4 calcium flux, at 10 µM, serotonin added at its EC20 dose; active compounds read high
# [16] = calcium flux activation in mu-opioid HEK293 cells, confirmation, counter-screen for TRPC4 activator project, cell-based, HEK293 mu-opioid receptor line (AID 449723;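 active = hit in primary screen, with calcium signal over 5 SD above buffer well mean in both duplicates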;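 also: counter screen cells carry the mu-opioid receptor alone and lack TRPC4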); conditions: Fluo-4 calcium fluorescence, at 10 µM; active compounds read high
# [17] = calcium flux enhancement in mu-opioid HEK293 cells, confirmation, counter-screen for TRPC4 allosteric potentiator project, cell-based, HEK293 mu-opioid receptor line (AID 449724;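 active = calcium signal rise more than 3 SD above the low-dose agonist control mean, in both duplicate plates and the primary screen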); conditions: Fluo-4 calcium flux, at 10 µM, compound added before EC20 DAMGO stimulus; active compounds read high
# Short transient receptor potential channel 4 (Mus musculus), sequence (Q9QUQ5 whole entry, looked up): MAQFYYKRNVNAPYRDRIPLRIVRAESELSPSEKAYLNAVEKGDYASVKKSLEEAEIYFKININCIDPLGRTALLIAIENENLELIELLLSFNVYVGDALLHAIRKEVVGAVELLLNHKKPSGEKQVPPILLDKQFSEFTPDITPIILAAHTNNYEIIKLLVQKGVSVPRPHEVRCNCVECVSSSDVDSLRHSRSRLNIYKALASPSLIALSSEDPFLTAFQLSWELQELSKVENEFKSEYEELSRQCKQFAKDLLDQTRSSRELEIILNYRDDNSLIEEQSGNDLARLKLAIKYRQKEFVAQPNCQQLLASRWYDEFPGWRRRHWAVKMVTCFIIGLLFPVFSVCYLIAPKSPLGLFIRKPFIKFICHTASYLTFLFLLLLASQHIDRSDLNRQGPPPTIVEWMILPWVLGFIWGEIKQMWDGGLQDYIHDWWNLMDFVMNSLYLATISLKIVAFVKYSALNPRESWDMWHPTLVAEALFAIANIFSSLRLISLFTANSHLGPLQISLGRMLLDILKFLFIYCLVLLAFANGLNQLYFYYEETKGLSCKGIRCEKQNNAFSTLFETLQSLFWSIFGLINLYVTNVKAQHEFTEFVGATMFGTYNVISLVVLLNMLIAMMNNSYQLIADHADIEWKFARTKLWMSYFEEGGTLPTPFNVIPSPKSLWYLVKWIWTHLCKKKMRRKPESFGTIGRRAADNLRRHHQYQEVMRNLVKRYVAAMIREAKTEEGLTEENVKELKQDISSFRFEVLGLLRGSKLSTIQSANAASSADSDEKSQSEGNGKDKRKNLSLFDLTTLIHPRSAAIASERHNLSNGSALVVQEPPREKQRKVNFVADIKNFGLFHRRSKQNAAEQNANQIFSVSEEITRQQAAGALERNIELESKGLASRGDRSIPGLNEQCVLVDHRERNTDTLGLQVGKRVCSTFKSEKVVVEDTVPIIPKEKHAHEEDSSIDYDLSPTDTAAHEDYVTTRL
# Short transient receptor potential channel 6 (Mus musculus), sequence (Q61143 whole entry, looked up): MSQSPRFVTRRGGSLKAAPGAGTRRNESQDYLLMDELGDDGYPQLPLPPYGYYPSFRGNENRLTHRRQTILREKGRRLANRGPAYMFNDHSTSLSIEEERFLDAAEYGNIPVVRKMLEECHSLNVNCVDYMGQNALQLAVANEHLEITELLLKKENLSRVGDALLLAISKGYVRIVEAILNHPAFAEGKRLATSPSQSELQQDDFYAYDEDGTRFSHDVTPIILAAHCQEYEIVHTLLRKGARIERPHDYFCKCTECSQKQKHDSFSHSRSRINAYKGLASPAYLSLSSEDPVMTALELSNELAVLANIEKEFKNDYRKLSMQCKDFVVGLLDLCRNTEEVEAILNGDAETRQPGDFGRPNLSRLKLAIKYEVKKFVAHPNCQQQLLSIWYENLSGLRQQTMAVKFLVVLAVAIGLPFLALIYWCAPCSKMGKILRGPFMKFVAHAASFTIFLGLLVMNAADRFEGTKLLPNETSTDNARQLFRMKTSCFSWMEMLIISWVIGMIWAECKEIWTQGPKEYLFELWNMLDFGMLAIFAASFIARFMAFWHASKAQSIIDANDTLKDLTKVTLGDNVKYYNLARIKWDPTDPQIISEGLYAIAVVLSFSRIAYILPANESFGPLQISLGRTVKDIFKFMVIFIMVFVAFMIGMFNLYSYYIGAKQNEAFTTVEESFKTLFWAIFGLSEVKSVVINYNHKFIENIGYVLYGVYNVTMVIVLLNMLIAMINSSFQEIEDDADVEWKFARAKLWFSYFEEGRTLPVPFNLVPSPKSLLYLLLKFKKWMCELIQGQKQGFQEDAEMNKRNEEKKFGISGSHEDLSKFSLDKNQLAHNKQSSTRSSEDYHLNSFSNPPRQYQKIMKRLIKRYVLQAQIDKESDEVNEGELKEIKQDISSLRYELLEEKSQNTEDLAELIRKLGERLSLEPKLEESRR
smiles,measurement,setting,value
Cn1c(=O)cc(OCCCC(=O)NCCCN2CCN(Cc3ccccc3)CC2)c2ccccc21,outcome,[1],inactive
same,outcome,[2],inactive
same,potentiation,[3],19% (active)
same,potentiation,[4],19% (active)
same,outcome,[5],inactive
same,outcome,[6],inactive
same,outcome,[7],inactive
same,outcome,[8],inactive
same,outcome,[9],inactive
same,outcome,[10],inactive
same,outcome,[11],inactive
same,outcome,[12],inactive
same,outcome,[13],inactive
same,outcome,[14],inactive
same,potentiation,[15],21% (active)
same,outcome,[16],inactive
same,outcome,[17],inactive
CCCCNc1c(-c2ccc(SC(C)CC)c(OC)c2)nc2ccc(C)cn12 (stereo not given),outcome,[1],inactive
same,outcome,[2],inactive
same,outcome,[3],inactive
same,outcome,[4],inactive
same,outcome,[5],inactive
same,outcome,[6],inactive
same,outcome,[7],inactive
same,outcome,[8],inactive
same,outcome,[9],inactive
same,outcome,[10],inactive
same,outcome,[11],inactive
same,outcome,[12],inactive
same,outcome,[13],inactive
same,outcome,[14],inactive
same,outcome,[15],inactive
same,outcome,[16],inactive
same,outcome,[17],inactive
C=CCn1c(SCCN2CCCCC2)nc2c1c(=O)[nH]c(=O)n2C,outcome,[1],inactive
same,outcome,[2],inactive
same,potentiation,[3],27% (active)
same,potentiation,[4],16% (active)
same,outcome,[5],inactive
same,outcome,[6],inactive
same,outcome,[7],inactive
same,outcome,[8],inactive
same,outcome,[9],inactive
same,outcome,[10],inactive
same,outcome,[11],inactive
same,outcome,[12],inactive
same,outcome,[13],inactive
same,outcome,[14],inactive
same,potentiation,[15],20% (active)
same,outcome,[16],inactive
same,outcome,[17],inactive
COCCNC(=O)/C(C#N)=C/c1cc(C(C)C)c(OC)cc1C,outcome,[1],inactive
same,outcome,[2],inactive
same,outcome,[3],inactive
same,potentiation,[4],14% (active)
same,outcome,[5],inactive
same,outcome,[6],inactive
same,outcome,[7],inactive
same,outcome,[8],inactive
same,outcome,[9],inactive
same,outcome,[10],inactive
same,outcome,[11],inactive
same,outcome,[12],inactive
same,outcome,[13],inactive
same,outcome,[14],inactive
same,potentiation,[15],20.4% (active)
same,outcome,[16],inactive
same,outcome,[17],inactive
Cc1ccc(Nc2ccc(S(=O)(=O)N3CCOCC3)cc2[N+](=O)[O-])cc1C,outcome,[1],inactive
same,outcome,[2],inactive
same,outcome,[3],inactive
same,outcome,[4],inactive
same,outcome,[5],inactive
same,outcome,[6],inactive
same,outcome,[7],inactive
same,outcome,[8],inactive
same,outcome,[9],inactive
same,outcome,[10],inactive
same,outcome,[11],inactive
same,outcome,[12],inactive
same,outcome,[13],inactive
same,outcome,[14],inactive
same,outcome,[15],inactive
same,outcome,[16],inactive
same,outcome,[17],inactive
CC(C)(C)C(=O)NCCCc1nc2ccccc2n1CCCOc1ccc(Cl)cc1,outcome,[1],inactive
same,outcome,[2],inactive
same,outcome,[3],inactive
same,outcome,[4],inactive
same,outcome,[5],inactive
same,outcome,[6],inactive
same,outcome,[7],inactive
same,outcome,[8],inactive
same,outcome,[9],inactive
same,outcome,[10],inactive
same,outcome,[11],inactive
same,outcome,[12],inactive
same,outcome,[13],inactive
same,outcome,[14],inactive
same,outcome,[15],inactive
same,outcome,[16],inactive
same,outcome,[17],inactive
Cc1ccc(CN(C(=O)c2cc(=O)c3cc(Cl)c(C)cc3o2)C2CCS(=O)(=O)C2)cc1 (stereo not given),outcome,[1],inactive
same,outcome,[2],inactive
same,outcome,[3],inactive
same,outcome,[4],inactive
same,outcome,[5],inactive
same,outcome,[6],inactive
same,outcome,[7],inactive
same,outcome,[8],inactive
same,outcome,[9],inactive
same,outcome,[10],inactive
same,outcome,[11],inactive
same,outcome,[12],inactive
same,outcome,[13],inactive
same,outcome,[14],inactive
same,potentiation,[15],64% (active)
same,outcome,[16],inactive
same,outcome,[17],inactive
Cc1[nH]nc(-c2ccc(O)cc2O)c1-c1nc2ccccc2s1,outcome,[1],inactive
same,outcome,[2],inactive
same,outcome,[3],inactive
same,outcome,[4],inactive
same,outcome,[5],inactive
same,outcome,[6],inactive
same,outcome,[7],inactive
same,outcome,[8],inactive
same,outcome,[9],inactive
same,outcome,[10],inactive
same,outcome,[11],inactive
same,outcome,[12],inactive
same,outcome,[13],inactive
same,outcome,[14],inactive
same,outcome,[15],inactive
same,outcome,[16],inactive
same,outcome,[17],inactive
CC1(C)CC(=O)C(C=NCCN2CCN(C3CC(=O)N(c4cccc(Br)c4)C3=O)CC2)=C(O)C1 (stereo not given),outcome,[1],inactive
same,outcome,[2],inactive
same,potentiation,[3],12% (active)
same,outcome,[4],inactive
same,outcome,[5],inactive
same,outcome,[6],inactive
same,outcome,[7],inactive
same,outcome,[8],inactive
same,outcome,[9],inactive
same,outcome,[10],inactive
same,outcome,[11],inactive
same,outcome,[12],inactive
same,outcome,[13],inactive
same,outcome,[14],inactive
same,potentiation,[15],16.8% (active)
same,outcome,[16],inactive
same,outcome,[17],inactive
COC(=O)C1=C(C)NC2=C(C(=O)c3ccccc32)C1c1ccc(-c2ccc(C(=O)O)cc2)o1 (stereo not given),outcome,[1],inactive
same,outcome,[2],inactive
same,outcome,[3],inactive
same,outcome,[4],inactive
same,outcome,[5],inactive
same,outcome,[6],inactive
same,outcome,[7],inactive
same,outcome,[8],inactive
same,outcome,[9],inactive
same,outcome,[10],inactive
same,outcome,[11],inactive
same,outcome,[12],inactive
same,outcome,[13],inactive
same,outcome,[14],inactive
same,outcome,[15],inactive
same,outcome,[16],inactive
same,activation,[17],1780% (active)
Cc1ccc(-c2ccc3c(c2)S(=O)(=O)c2ccccc2C3=O)cc1,outcome,[1],inactive
same,outcome,[2],inactive
same,outcome,[3],inactive
same,outcome,[4],inactive
same,outcome,[5],inactive
same,outcome,[6],inactive
same,outcome,[7],inactive
same,outcome,[8],inactive
same,outcome,[9],inactive
same,outcome,[10],inactive
same,outcome,[11],inactive
same,outcome,[12],inactive
same,outcome,[13],inactive
same,outcome,[14],inactive
same,outcome,[15],inactive
same,outcome,[16],inactive
same,outcome,[17],inactive
Clc1ccc2nc(CN3CCCc4ccccc43)cn2c1,outcome,[1],inactive
same,outcome,[2],inactive
same,outcome,[3],inactive
same,potentiation,[4],12% (active)
same,outcome,[5],inactive
same,outcome,[6],inactive
same,outcome,[7],inactive
same,outcome,[8],inactive
same,outcome,[9],inactive
same,outcome,[10],inactive
same,outcome,[11],inactive
same,outcome,[12],inactive
same,outcome,[13],inactive
same,outcome,[14],inactive
same,potentiation,[15],28% (active)
same,outcome,[16],inactive
same,outcome,[17],inactive
CC(C)c1ccc2c(c1)C1Cc3ccccc3C1N2 (stereo not given),outcome,[1],inactive
same,outcome,[2],inactive
same,outcome,[3],inactive
same,outcome,[4],inactive
same,outcome,[5],inactive
same,outcome,[6],inactive
same,outcome,[7],inactive
same,outcome,[8],inactive
same,outcome,[9],inactive
same,outcome,[10],inactive
same,outcome,[11],inactive
same,outcome,[12],inactive
same,outcome,[13],inactive
same,outcome,[14],inactive
same,outcome,[15],inactive
same,outcome,[16],inactive
same,outcome,[17],inactive
N#Cc1ccc(OCC(O)CN2CCN(c3ncc(C(F)(F)F)cc3Cl)CC2)cc1 (stereo not given),outcome,[1],inactive
same,outcome,[2],inactive
same,potentiation,[3],8% (active)
same,outcome,[4],inactive
same,outcome,[5],inactive
same,outcome,[6],inactive
same,outcome,[7],inactive
same,outcome,[8],inactive
same,outcome,[9],inactive
same,outcome,[10],inactive
same,outcome,[11],inactive
same,outcome,[12],inactive
same,outcome,[13],inactive
same,outcome,[14],inactive
same,potentiation,[15],12.6% (active)
same,outcome,[16],inactive
same,outcome,[17],inactive
CCN1CCN(c2c(Cl)cccc2NC(=O)c2cc3ccccc3o2)CC1,outcome,[1],inactive
same,outcome,[2],inactive
same,outcome,[3],inactive
same,outcome,[4],inactive
same,outcome,[5],inactive
same,outcome,[6],inactive
same,outcome,[7],inactive
same,outcome,[8],inactive
same,outcome,[9],inactive
same,outcome,[10],inactive
same,outcome,[11],inactive
same,outcome,[12],inactive
same,outcome,[13],inactive
same,outcome,[14],inactive
same,potentiation,[15],7.29% (active)
same,outcome,[16],inactive
same,outcome,[17],inactive

# — PubChem BioAssay
